HGIII-sPLA2 inh = human group III sPLA2 inhibitors, primary screen, biochemical, QFRET, BODIPY PC-A2 liposome substrate. QFRET BODIPY PC-A2 liposome hydrolysis, fluorescence. actives 0.56% (n = 370,000). inhibition, % at 12.2 µM. AID 743126, 2013;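 active = inhibition above mean plus 3 SD of compounds lying within the high and low control bounds, cut at about 19% in these data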
Target sequence (Q9NZ20 whole entry, looked up): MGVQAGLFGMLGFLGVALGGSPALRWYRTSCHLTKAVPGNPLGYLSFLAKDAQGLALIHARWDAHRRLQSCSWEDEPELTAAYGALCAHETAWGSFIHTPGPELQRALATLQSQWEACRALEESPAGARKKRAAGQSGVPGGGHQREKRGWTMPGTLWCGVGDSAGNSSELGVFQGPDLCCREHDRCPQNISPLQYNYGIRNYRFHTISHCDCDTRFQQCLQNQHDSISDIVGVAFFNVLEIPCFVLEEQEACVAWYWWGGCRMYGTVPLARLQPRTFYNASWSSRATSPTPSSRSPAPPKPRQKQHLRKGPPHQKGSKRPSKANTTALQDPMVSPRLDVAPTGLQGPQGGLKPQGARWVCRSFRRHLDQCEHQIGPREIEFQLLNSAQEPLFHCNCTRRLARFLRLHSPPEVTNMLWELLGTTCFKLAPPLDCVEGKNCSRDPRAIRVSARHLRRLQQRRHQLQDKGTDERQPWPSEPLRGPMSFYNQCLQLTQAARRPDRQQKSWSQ
SKN-1 block = suppressors of acrylamide-induced Pgst-4::GFP reporter in worms, primary screen, SKN-1 inhibitor project, whole organism, uHTS, GFP/RFP fluorescence ratio, strain VP596; inhibition, % at 21.8 µM; C. elegans VP596 Pgst-4::GFP/RFP ratio, 24 h; actives 0.49% (n = 360,000); AID 624304, 2012;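 active = interference check ratio from 0.5 to 1.5 plus GFP to RFP signal ratio inhibition reaching or exceeding a fixed threshold, cut at about 30% in these data, passing the limit was not always enough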
SUMO Mot1 rescue = yeast Mot1-301 growth rescue at high temperature, primary screen, SUMOylation pathway inhibitor project, S. cerevisiae, ATP luminescence, 38.5C | S. cerevisiae Mot1-301 growth rescue; percent above DMSO median, 100 means doubled | growth rescue, % at 18.8 µM | actives 1% (n = 320,000) | AID 2716, 2010;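 active = every valid replicate shows activation above 250% relative to neutral control wells; inactive = the rest, any valid replicate at or below 250%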
Efflux pump mplx = inhibitors of Candida efflux pumps in yeast, primary screen, S. cerevisiae, Nile Red, multiplex; S. cerevisiae Candida pump triplex; inhibition, % at 10 µM; actives 0.44% (n = 330,000);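 active = plate passing quality check with inhibition over a set limit, or well fluorescence over plate mean plus 4 SD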;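 note: Nile Red retained in pooled yeast measured as flow cytometry median fluorescence; higher means more Nile Red kept so more efflux inhibition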
Yeast cmpd fluor = compound fluorescence in yeast efflux pump counter-screen; S. cerevisiae AD/pABC3, flow cytometry; fluorescence ratio to DMSO, % at 10 µM; shares compounds with Efflux pump mplx; actives 4% (n = 1,700);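 active = fluorescence ratio to DMSO above its plate's cutoff, the plate mean ratio plus 5 SD, cut at about 210% in these data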;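 note: unstained yeast with no Nile Red so the signal is compound autofluorescence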
CaMdr1 efflux inh = inhibitors of Candida albicans Mdr1 efflux, confirmation, flow cytometry, singleplex, Cherry Pick1 set; shares compounds with Efflux pump mplx; S. cerevisiae AD/CaMDR1, Nile Red efflux; inhibition, % at 10 µM; actives 1% (n = 1,700); in the data active = inhibition above about 26%;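 note: higher means more Nile Red retained so more efflux inhibition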
CaCdr2 efflux inh = inhibitors of Candida albicans Cdr2 efflux pump, confirmation, S. cerevisiae AD/CaCDR2, flow cytometry, cherry pick 1, singleplex; shares compounds with Efflux pump mplx; Nile Red retention; Nile Red retention ratio vs DMSO, % at 10 µM; actives 4% (n = 1,700); in the data active = Nile Red retention ratio vs DMSO above about 190%;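 note: higher ratio means more blocking of Cdr2 efflux of the dye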
CaCdr1 efflux inh = inhibitors of Candida albicans Cdr1 efflux pump, confirmation, S. cerevisiae AD/CaCDR1, flow cytometry, cherry pick 1, singleplex; actives 1% (n = 1,700); shares compounds with Efflux pump mplx; inhibition, % at 10 µM; Nile Red efflux;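 active = inhibition above the screen-wide mean plus twice its standard deviation, cut at about 32% in these data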
Large screens that a line does not name were inactive (follow-up assays come after a bar, where shown). Shown are actives, neighbours in structure and some others; about 2.2% of the full set was active somewhere.

O=C(C[n+]1cc(-c2ccc(Cl)c(Cl)c2)n2c1CCC2)OCc1ccccc1	Efflux pump mplx 6.4 | Yeast cmpd fluor inactive | CaMdr1 efflux inh inactive | CaCdr2 efflux inh inactive | CaCdr1 efflux inh inactive
Cc1ccc2ccc(S(=O)(=O)NCc3ccco3)cc2c1	none
COc1cc(C(=O)NC(C)Cc2ccccn2)ccc1OC1CCN(C(C)=O)CC1 (configuration not stated)	none (no result: SUMO Mot1 rescue, Efflux pump mplx)
Clc1ccccc1CN1CCN(/N=C/C=C\c2ccco2)CC1	none
O=C(c1cc2nc(-c3cccs3)cc(C(F)(F)F)n2n1)N1CCCc2ccccc21	Efflux pump mplx 0.7 | Yeast cmpd fluor inactive | CaMdr1 efflux inh inactive | CaCdr2 efflux inh inactive | CaCdr1 efflux inh inactive
CN1Cc2nnn(Cc3ccccc3)c2-c2cc(F)ccc2S1(=O)=O	none (no result: SKN-1 block, SUMO Mot1 rescue, Efflux pump mplx)
CC1(C(=O)NS(=O)(=O)c2ccc(Cl)cc2)CCN1C(=O)CCc1cccs1 (configuration not stated)	none (no result: SUMO Mot1 rescue, Efflux pump mplx)
COC(=O)c1ccc(OCC(=O)N2CCCc3ccccc32)cc1	Efflux pump mplx 2.8 | Yeast cmpd fluor inactive | CaMdr1 efflux inh inactive | CaCdr2 efflux inh inactive | CaCdr1 efflux inh inactive
CCCc1cc(=O)oc2cc(OC3CCCCC3=O)ccc12 (configuration not stated)	none
COC(=O)C1=C(C)N(Cc2ccccc2C(F)(F)F)C(=NCc2cc(OC)c(OC)c(OC)c2)NC1c1cccc(F)c1 (configuration not stated)	none (no result: SKN-1 block, SUMO Mot1 rescue, Efflux pump mplx)
Cc1cc(NC(=O)CCC(=O)N(Cc2cccs2)C(C(=O)NC2CCCC2)c2cccnc2)no1 (configuration not stated)	none
CC(CNC(=O)CCc1ccccc1)NC(=O)CCc1ccccc1 (configuration not stated)	none
O=C(NNC(=O)c1ccc2ccccc2c1O)c1cccs1	none
COc1ccc(S(=O)(=O)Nc2ccc(O)c(Sc3ncn[nH]3)c2)cc1	none | Yeast cmpd fluor inactive | CaMdr1 efflux inh inactive | CaCdr2 efflux inh inactive | CaCdr1 efflux inh inactive
O=C(NC1CCCCN(Cc2ccc(Cl)cc2)C1=O)c1c(F)cccc1F (configuration not stated)	none (no result: SKN-1 block, SUMO Mot1 rescue, Efflux pump mplx)
COc1ccc2c(c1)[C@@H](NC(=O)c1ccncc1)[C@@H]1Cc3ccccc3[C@H]21	none (no result: SKN-1 block, SUMO Mot1 rescue, Efflux pump mplx)
O=S(=O)(NCCc1cn2ccccc2n1)c1ccc(F)c(C(F)(F)F)c1	Efflux pump mplx 0.5 | Yeast cmpd fluor inactive | CaMdr1 efflux inh inactive | CaCdr2 efflux inh inactive | CaCdr1 efflux inh inactive
COC(=O)C1CCN(C(=O)/C(C)=C\c2ccccc2)CC1	none
Cc1c2cc[n+](CCN3CCCCC3)cc2c(C)c2c1[nH]c1ccc(O)cc12	none (no result: HGIII-sPLA2 inh, SUMO Mot1 rescue, Efflux pump mplx) | Yeast cmpd fluor inactive | CaMdr1 efflux inh inactive | CaCdr2 efflux inh inactive | CaCdr1 efflux inh inactive
CCOc1ccc(NC(=O)CCNS(=O)(=O)c2ccc3c(c2)c(=O)n(C)c(=O)n3C)cc1	Efflux pump mplx 6.7 (no result: HGIII-sPLA2 inh) | Yeast cmpd fluor inactive | CaMdr1 efflux inh inactive | CaCdr2 efflux inh inactive | CaCdr1 efflux inh inactive
O=C(NCCCN1CCCC1=O)c1cccnc1	Efflux pump mplx 5.9 | Yeast cmpd fluor inactive | CaMdr1 efflux inh inactive | CaCdr2 efflux inh inactive | CaCdr1 efflux inh inactive
COc1ccc(CNC(=O)C(C)n2nc(C)c3c(C)n(-c4ccc(C)cc4)nc3c2=O)cc1 (configuration not stated)	none | Yeast cmpd fluor inactive | CaMdr1 efflux inh inactive | CaCdr2 efflux inh inactive | CaCdr1 efflux inh inactive
Cc1nnc(NC(=O)c2sc3nc(-c4cccs4)cc(C(F)(F)F)c3c2N)s1	Efflux pump mplx 1.3 | Yeast cmpd fluor inactive | CaMdr1 efflux inh inactive | CaCdr2 efflux inh inactive | CaCdr1 efflux inh inactive
O=C(CSc1nnc(-c2ccncc2)o1)N1CCCCCC1	none (no result: SUMO Mot1 rescue, Efflux pump mplx)
COc1cccc(-c2sc3ccc(OC)cc3c2-c2ccc(OCCN3CCCC3)cc2)c1	Efflux pump mplx 73.4 (no result: HGIII-sPLA2 inh, SUMO Mot1 rescue) | Yeast cmpd fluor inactive | CaMdr1 efflux inh inactive | CaCdr2 efflux inh active | CaCdr1 efflux inh inactive
Cc1ccc(C(C(=O)NC2CCCC2)N(Cc2ccco2)C(=O)CCC(=O)Nc2cc(C)on2)cc1 (configuration not stated)	none | Yeast cmpd fluor inactive | CaMdr1 efflux inh inactive | CaCdr2 efflux inh inactive | CaCdr1 efflux inh inactive
CCN(CC(=O)NC1CCS(=O)(=O)C1)S(=O)(=O)c1c(C)c(C)cc(C)c1C (configuration not stated)	none
O=C(O)c1nccnc1C(=O)N1CCN(c2ccccc2)CC1	Efflux pump mplx 1.9 | Yeast cmpd fluor inactive | CaMdr1 efflux inh inactive | CaCdr2 efflux inh inactive | CaCdr1 efflux inh inactive
CC(C)c1ccc(S(=O)(=O)Nc2ccc(O)c(Sc3ncn[nH]3)c2)cc1	none | Yeast cmpd fluor inactive | CaMdr1 efflux inh inactive | CaCdr2 efflux inh inactive | CaCdr1 efflux inh inactive
O=C(NC1CCCCCCC1)NC1CCCCC1	Efflux pump mplx 1.0 | Yeast cmpd fluor inactive | CaMdr1 efflux inh inactive | CaCdr2 efflux inh inactive | CaCdr1 efflux inh inactive
CN1C(=O)[C@@]2(O[C@H]3C=CC=CN3C3=C2C(=O)CCC3)c2cccc(Br)c21	none (no result: SKN-1 block, SUMO Mot1 rescue, Efflux pump mplx)
O=C(CSc1nnc(Cc2cccs2)n1Cc1ccco1)Nc1ccc(Cl)cc1Cl	none | Yeast cmpd fluor inactive | CaMdr1 efflux inh inactive | CaCdr2 efflux inh inactive | CaCdr1 efflux inh inactive
O=Cc1ccc(-n2cncn2)cc1	Efflux pump mplx 1.0 | Yeast cmpd fluor inactive | CaMdr1 efflux inh inactive | CaCdr2 efflux inh inactive | CaCdr1 efflux inh inactive
O=C(NCC1CCCO1)C1CCCN(S(=O)(=O)c2cccc(C(F)(F)F)c2)C1 (configuration not stated)	Efflux pump mplx 1.3 | Yeast cmpd fluor inactive | CaMdr1 efflux inh inactive | CaCdr2 efflux inh inactive | CaCdr1 efflux inh inactive
Cc1ccc(C(=O)N2CCN(c3ccc(NC(=O)CSc4ccc(Cl)cc4)cc3)CC2)cc1	Efflux pump mplx 8.0 | Yeast cmpd fluor inactive | CaMdr1 efflux inh inactive | CaCdr2 efflux inh inactive | CaCdr1 efflux inh inactive
COc1ccc2c(-c3ccc(OCCN4CCOCC4)cc3)c(-c3ccccc3OC)sc2c1	none (no result: HGIII-sPLA2 inh, SUMO Mot1 rescue) | Yeast cmpd fluor inactive | CaMdr1 efflux inh inactive | CaCdr2 efflux inh inactive | CaCdr1 efflux inh inactive
COc1ccccc1CNS(=O)(=O)c1ccc2c(c1)CC(C)N2C(=O)C1CCC1 (configuration not stated)	none | Yeast cmpd fluor inactive | CaMdr1 efflux inh inactive | CaCdr2 efflux inh inactive | CaCdr1 efflux inh inactive
COc1cc2sc(-c3ccccc3OC)c(-c3ccc(OCCN4CCOCC4)cc3)c2cc1OC	none (no result: HGIII-sPLA2 inh, SUMO Mot1 rescue) | Yeast cmpd fluor inactive | CaMdr1 efflux inh inactive | CaCdr2 efflux inh inactive | CaCdr1 efflux inh inactive
